ELG1 genotoxic: inducers of genotoxicity in HEK293T ELG1-luciferase cells; Potency, µM (titrated, usually from 46 µM), without a hit: top-dose activity change, positive = activation, actives largely listed as activators; HEK293T ELG1-luciferase reporter, luminescence, 16 h; actives 1.3% (n = 330,000); note: % of control where 0% means no effect; nearly all actives have a fitted effect of over 60% in size
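HEK293T cells expressing luciferase-tagged ELG1 were treated with compound or DMSO for 16 hr at 37°C. Luciferase activity was then read after 30 min with ONE-Glo at room temperature; rising signal flags genetic stress.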
FLuc modulator: inhibits or activates purified firefly luciferase, miR-21 counter-screen; actives 6.9% (n = 360,000); Potency, µM (doses to about 57.5 µM), for inactives: at the top dose activity change, negative = inhibition, actives largely listed as inhibitors; P08659; AID 588342; purified FLuc, Km substrates, luminescence inhibition;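 note: plate controls were vehicle for no effect and reference inhibitor for full effect; nearly all actives have a fitted effect of over 55% in size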
Target sequence (P08659 whole entry, looked up): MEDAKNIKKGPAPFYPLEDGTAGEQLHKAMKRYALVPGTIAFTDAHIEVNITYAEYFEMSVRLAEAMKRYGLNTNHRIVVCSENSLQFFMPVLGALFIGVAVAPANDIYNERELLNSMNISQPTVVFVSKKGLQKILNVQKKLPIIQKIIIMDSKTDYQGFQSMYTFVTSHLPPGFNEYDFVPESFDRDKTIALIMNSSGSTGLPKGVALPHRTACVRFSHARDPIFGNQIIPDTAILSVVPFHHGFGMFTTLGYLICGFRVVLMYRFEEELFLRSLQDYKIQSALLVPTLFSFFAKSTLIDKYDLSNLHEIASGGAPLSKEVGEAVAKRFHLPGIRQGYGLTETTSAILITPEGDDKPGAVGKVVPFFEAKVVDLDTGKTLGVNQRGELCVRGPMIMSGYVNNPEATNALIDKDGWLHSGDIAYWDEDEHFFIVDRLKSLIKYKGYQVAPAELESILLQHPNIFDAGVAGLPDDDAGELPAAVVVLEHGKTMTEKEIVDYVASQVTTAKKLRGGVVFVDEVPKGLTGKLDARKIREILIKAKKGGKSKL
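Purified P. pyralis luciferase (10nM final) with 10uM D-luciferin and 10uM ATP (Km levels) in 50mM Tris acetate pH 7.5, 10mM Mg acetate, 0.01% Tween-20, 0.05% BSA; qHTS 6-point titration, ~60 µM downward; luminescence read.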
SMN2 splice up: enhancers of SMN2 splice variant expression | HEK293 SMN2-luciferase splicing reporter, luminescence, 30-36 h | AID 1458 | actives 2.8% (n = 210,000) | Potency, µM (highest dose often 46.1 µM), without a hit: at the highest dose activity change, positive = activation, actives largely listed as activators; note: % of control where 0% means no effect; nearly all actives have a fitted effect of over 55% in size
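HEK293 cells carry an SMN2 […]–luciferase reporter in which exon 7 inclusion puts luciferase in frame. Cells were plated 10-12 h before compound addition, then incubated 30-36 h at 37C. ONE-Glo luminescence was read; sodium butyrate at 4.5 mM final served as control.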
KinaseGlo FLuc: Kinase-Glo luciferase inhibition (counter-screen) | Potency, µM (doses to about 38.3 µM), for inactives: top-dose activity change, negative = inhibition, usual class: inhibitors | AID 1379 | actives 0.28% (n = 200,000) | Kinase-Glo luciferase, ATP luminescence, 8 min; note: % is set by controls: 0 for no effect and ±100 for the full control effect; nearly all actives have a fitted effect of over 60% in size
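Kinase-Glo luciferase light output from ATP and luciferin was measured with 10 uM ATP, within the enzyme's linear range. Buffer: 50 mM imidazole pH 7.2, 50 mM KCl, 7 mM MgCl2, 0.01% Tween 20, 0.05% BSA; luminescence read after 8 min at ambient temperature.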
NPC1 prom act: NPC1 promoter activation. Huh7 NPC1 promoter luciferase reporter, 24 h. Potency, µM (doses to about 9.22 µM), without a hit: at the highest dose activation, most hits filed as activators. actives 2.4% (n = 320,000); note: % of control where 0% means no effect; nearly all actives have a fitted effect of over 60% in size
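Compounds in DMSO were transferred onto Huh7 NPC1-luciferase reporter cells pre-incubated 2 h; after 24 h at 37 °C, Amplite reagent was dispensed and luminescence recorded 10 min later.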
Rab9 promoter act: activators of Rab9 promoter; Potency, µM (top dose mostly 9.22 µM), for inactives: at the highest dose activation, negative = inhibition, hits mostly activators; actives 2.8% (n = 320,000); Huh7 Rab9 promoter-luciferase reporter, luminescence, 24 h; note: % of control where 0% means no effect; nearly all actives have a fitted effect of over 60% in size
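Huh7 cells stably carrying a Rab9 promoter-luciferase reporter, 1500 cells per well in OP-MEM I with 10% FBS, treated with compound 24 hours at 37C. Luciferase activity read by luminescence after 10 minutes with Amplite reagent.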
* marks the source's active call; other numbers are inactive results; ? = inconclusive; . = no result shown; [ ] = dose if it differs, or a comment. Shown are actives, neighbours in structure and some others; about 7.5% of the full set was active somewhere. Calls come from the whole dose curve; as a rule, active = well fitted curve in the direction sought with a large enough effect; inconclusive = small, poorly fitted or top-dose-only effect, or another doubt; inactive = no such curve, though single readings can be large; an effect the other way counts as inactive or inconclusive. Potency is the fitted concentration of half-maximal effect.

SMILES	ELG1 genotoxic	FLuc modulator	SMN2 splice up	KinaseGlo FLuc	NPC1 prom act	Rab9 promoter act
Nc1ccc(C(=O)Nc2ccc3nc(-c4cccnc4)[nH]c3c2)cc1	2.0%	16.9µM*	12.9%	-3.2%	-5.6%	6.4%
Cc1cccc(C)c1NC(=O)CNC(=O)c1ccc(NS(=O)(=O)c2ccc3[nH]c(=O)[nH]c3c2)cc1	0.6%	5.9%	.	.	-7.3%	-1.1%
NS(=O)(=O)c1ccc(Nc2nc(-c3ccc(F)cc3)cs2)cc1	-5.9%	3.8%	-51.7%	5.3%	-2.8%	-2.5%
CCOC(=O)c1cnc2c(N=Nc3ccccc3)c(N)nn2c1N	?	0.953µM*	15.8µM*	-13.6%	1.12µM*	1.12µM*
Cc1cc(C)cc(NC(=O)c2ccc(CNc3c(N4CCOCC4)c(=O)c3=O)cc2)c1	1.5%	-19.0%	-8.8%	-0.1%	-1.6%	5.0%
Cc1ccc(NC(=S)NCC(C)C)cc1	14.3%	19µM*	?	-0.8%	10.8%	14.3%
COCCN(Cc1ccccc1)C(=O)c1cccc(S(=O)(=O)N(C)c2c(C)n(C)n(-c3ccccc3)c2=O)c1	5.1%	10.6%	.	.	-0.7%	-1.9%
COCCNc1nc(-c2cc3ccccc3o2)cs1	?	1.51µM*	3.16µM*	2.8%	1.58µM*	1µM*
Nc1nonc1C(=O)N/N=C/c1ccc(Br)o1	0.1%	19µM*	.	.	-2.3%	-1.6%
CCCCCNS(=O)(=O)c1cc2c3c(c1)CCC(=O)N3CCC2	2.2%	-4.3%	.	.	-0.2%	-8.8%
Nc1nonc1-c1noc(CCCN2C(=O)c3ccccc3C2=O)n1	?	23.9µM*	?	-3.1%	?	?
Cc1cc(NS(=O)(=O)c2ccc(NC(=O)COc3ccc(Br)cc3C)cc2)no1	.	21.3µM*	-11.3%	.	.	.
O=C(Cc1ccc(Br)cc1)N1CCc2ccccc2C1	?	16.9µM*	.	.	?	?
Cc1cc(C)c(NC(=O)c2sc3nc(C)cc(C)c3c2NC(=O)c2ccccc2)c(C)c1	.	-0.2%	-9.1%	.	.	.
CCOc1cc(CN2CCN(S(=O)(=O)c3ccc(C)cc3)CC2)ccc1OC	.	1.1%	-24.1%	.	.	.
CCOC(=O)c1cnc2c(N=Nc3cccc(Cl)c3)c(N)nn2c1N	9.2%	?	-15.7%	-4.8%	-0.2%	2.9%
CN(C)S(=O)(=O)c1ccc(C(=O)Nc2cccc(S(=O)(=O)NC3=NCCC3)c2)cc1	-0.1%	-18.5%	.	.	-1.6%	-2.6%
Cc1ccc(C)c(NC(=O)c2nnn(Cc3ccc(F)cc3Cl)c2N)c1	.	7.0%	-35.6%	.	.	.
CC(C)(C)C(=O)OCc1cn(-c2ccccc2)nn1	13.8%	?	7.5%	-1.4%	?	13.1%
Cn1cc(CNCc2ccc(OC(F)(F)F)cc2)c(-c2ccc3c(c2)OCCO3)n1	-1.4%	1.1%	.	-0.5%	-26.6%	-47.4%
Cc1ccc(S(=O)(=O)/N=C(/Sc2ccccc2C(=O)O)c2ccccc2)cc1	1.5%	-4.0%	.	.	-0.6%	2.4%
CC(C)(C)C(=O)Nc1ccc2oc(-c3cc(F)c(F)cc3Cl)nc2c1	5.17µM*	2.69µM*	25.5%	-0.3%	?	4.47µM*
CCOC(=O)c1ccc(Nc2cc(-c3ccccc3)nc(C)n2)cc1	.	-6.7%	.	.	.	.
Oc1c(C2=NCCNC(C(F)(F)F)=C2)ccc2ccccc12	9.2µM*	4.78µM*	11.2µM*	-2.8%	2.82µM*	2.24µM*
COc1ccc(-c2csc(NC(=O)c3ccc(S(C)(=O)=O)cc3)n2)cc1	7.7%	?	0.4%	0.0%	21.2%	?
SMILES	ELG1 genotoxic	FLuc modulator	SMN2 splice up	KinaseGlo FLuc	NPC1 prom act	Rab9 promoter act
CC(C)(C)c1ccc(/C=C/C(=O)N2CCc3ccccc3C2)cc1	3.7%	?	-1.0%	-5.2%	-0.7%	-8.4%
O=C(Nc1nnc(-c2ccco2)s1)c1ccccc1	1.16µM*	3.01µM*	2µM*	-7.4%	0.794µM*	0.398µM*
CCc1ccc(NC(=O)c2noc3c2CCCCC3)cc1	?	2.13µM*	10µM*	7.9%	0.708µM*	0.631µM*
O=[N+]([O-])c1ccccc1Nc1cccnc1	-0.3%	1.4%	.	.	-0.9%	-1.5%
COc1ccc2c(c1)OC(=O)CC2c1ccccc1C (centres undefined)	.	.	.	0.9%[39.9 µM]	.	.
O=C(CSc1nc(=O)n(CCCN2CCOCC2)c2c1CCCC2)Nc1cccc(Cl)c1	1.8%	10.6%	.	.	-4.2%	0.1%
Cc1ccc(O)c(N=Nc2nccs2)c1	23.1µM*	9.53µM*	.	.	-1.4%	-8.7%
CC(C)OC(=O)CSc1nc2ccccc2s1	?	23.9µM*	-20.4%	-6.4%	1.2%	-0.7%
COc1ccc(CN=C2NN=C(c3cccc(OC)c3)CS2)cc1	-7.2%	?	28.2µM*	-4.3%	28.4%	?
Cn1nc(C(=O)NCc2ccccc2)c2ccccc2c1=O	?	-0.7%	7.9%	1.3%	-0.3%	9.1%
CCCNc1nc(C)nc2c1cnn2CCc1ccccc1	?	-19.0%	-1.3%	-3.1%	23.6%	26.3%
CC(=O)c1ccc(NC(=O)Nc2ccc(Cl)cc2)cc1	2.06µM*	12µM*	12.6µM*	-2.8%	1.41µM*	1.41µM*
CC(=O)c1ccc(NC(=O)c2cc(Cl)sc2Cl)cc1	?	15.1µM*	12.6µM*	-1.5%	2.82µM*	2.24µM*
CC(C)c1c(C(=O)N/N=C2\CCc3ccccc32)nnn1-c1nonc1N	0.4%	-2.9%	.	.	-1.1%	0.1%
O=C(Nc1ccc(F)cc1)NC1CCCCCCC1	?	9.53µM*	.	.	3.55µM*	?
Cc1ccc(C(=O)Nc2ccc(Br)cc2)cc1S(=O)(=O)N1CCOCC1	.	-17.7%	.	.	.	.
CN(C)C(=O)c1cc(C(=O)c2ccc(C(F)(F)F)cc2)c[nH]1	?	13.5µM*	.	.	?	?
CCOC(=O)c1cnc2c(-c3ccc(Cl)cc3)cnn2c1C	2.59µM*	0.601µM*	11.2µM*	-0.5%	1.78µM*	0.891µM*
Cc1ccc2nc(-c3ccc(N4CCOCC4)cc3)c(Nc3ccccc3C)n2c1	.	1.9µM*	?	.	.	.

Source: PubChem (National Center for Advancing Translational Sciences (NCATS))
